The text below walks through data of PubChem BioAssay (NCI).

Holding throughout (assay): NCI-60 one-dose screen, 48 h (100 = growth as untreated, 0 = no growth, -100 = all killed)
Settings in all cases: 10 µM unless noted

Assay [1] concerns HCT-15 colon.
For assay [2], the system named is HT29 colon.
Assay [3] deals with SNB-75 CNS.
Assay [4] has as its system SNB-19 CNS.
The subject of assay [5] is U251 CNS.
The subject of assay [6] is PC-3 prostate.
The subject of assay [7] is SK-MEL-5 melanoma.
In assay [8] the test system is UACC-62 melanoma.
The test system of assay [9] is LOX IMVI melanoma.
Assay [10] has as its system SK-MEL-28 melanoma.
For assay [11], the system named is SK-MEL-2 melanoma.
The test system of assay [12] is EKVX NSCLC.
In assay [13] the test system is SN12C renal.
The subject of assay [14] is UO-31 renal.
Assay [15] concerns TK-10 renal.
For assay [16], the system named is ACHN renal.
The subject of assay [17] is CAKI-1 renal.
Assay [18] deals with A498 renal.
Assay [19] deals with CCRF-CEM leukemia.
For assay [20], the system named is MOLT-4 leukemia.

About 83,000 compounds went through this panel and 20% of them were active in at least one assay; those are over-represented in the sample as a whole.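 In brief: 96-well plates, 48 h treatment, single concentration, percent growth endpoint.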 Unmarked numbers belong to inactive results. Calls of active or inactive are those of the source. Rule for the calls: active = growth percent below 10; inactive = the rest.

Regarding `COc1ccc(C(=O)Nc2ncc(Cc3ccc(Cl)cc3)s2)cc1`, the growth in assay [1] is 8.72% (active); in [2] it was 6.03% (active); in assay [3], 20%; in assay [4], 23.9%; in assay [5], 25.2%; in assay [6], 22.7%. The growth in assay [7] was -1.16% (active); in assay [8], 33.5%; in assay [9], 19.8%; in assay [10], 52.3%; in [11], 23.9%; in assay [12] it was 36.5%. Moreover, the growth in assay [13] is 24.8%; in [14] it was 37.4%; in [15] it was 58.9%; in assay [16], 25.6%; in assay [17] it was 18.4%; in assay [18] it was -18.5% (active). In addition, the growth in assay [19] is 14.5%; in assay [20], 12.3%.
With `O=C1c2cccnc2C(=O)c2c1c(C(=O)OCCc1ccccn1)c1ccccn21`, the growth is -75.9% (active) in assay [1]; -75% (active) in assay [2]; -85.3% (active) in assay [3]; -38.7% (active) in [4]; -82.5% (active) in [5]; -3.59% (active) in [6]. Besides, the growth is -94.2% (active) in assay [7]; -55.6% (active) in assay [8]; -50% (active) in assay [9]; -33.3% (active) in assay [10]; -35.4% (active) in [11]; 25.4% in assay [12]. Also, the growth in assay [13] is -33.4% (active); in [14], -48.7% (active); in assay [15], -43.9% (active); in [16], -48.5% (active); in assay [17], 8.74% (active); in assay [18] it was -57% (active). For the same molecule, the growth in [19] was -14.1% (active); in assay [20], -0.142% (active).
As to `Oc1c(CN2CCC(N3CCOCC3)CC2)cc(Cc2cc(CN3CCC(N4CCOCC4)CC3)c(O)c3ncccc23)c2cccnc12`, the growth in assay [1] was 24%; in assay [2], 30.2%; in assay [3], 56.9%; in [4], 29.3%; in assay [5] it was 27.5%; in assay [6], 13.1%. Besides, the growth is 8.31% (active) in assay [7]; -6.33% (active) in assay [8]; 1.05% (active) in assay [9]; 45% in assay [10]; 53.7% in [11]; 24.9% in assay [12]. Moreover, the growth in assay [13] was 29.1%; in assay [14], 17.9%; in assay [15], 42.3%; in assay [16] it was 23.5%; in assay [17], 13.2%; in [18] it was 69.1%. The growth is 12.6% in assay [19] and 6.57% (active) in [20].
With `CN1CC(c2ccc(Br)cc2)C(C(=O)c2ccc(Br)cc2)C12C(=O)Nc1ccccc12` (stereo not given), the growth in assay [1] is 59.5%; in assay [2], 36%; in assay [3] it was 71.9%; in [4] it was 85.1%; in [5], 82.3%; in assay [6], 43.5%. Moreover, the growth was 94.2% in assay [7]; 63.9% in assay [8]; 79.8% in assay [9]; 95.6% in assay [10]; 82.9% in assay [11]; 70.1% in [12]. Further, the growth in assay [13] is 70%; in assay [14], 48.3%; in assay [15], 92.1%; in assay [16] it was 79.6%; in assay [17] it was 46.9%; in assay [18] it was 88.9%. Moreover, the growth in assay [19] is 80.2%; in assay [20], 64.3%.
Consider `CC1(C)CC[C@]23CC[C@]4(C)[C@H](CC[C@@H]5[C@@]6(C)CCNCC(C)(C)[C@@H]6CC[C@]54C)[C@H]2[C@H]1OC3`, for which the growth in [1] was 54.2%; in assay [2], 18.6%; in [3], 96.8%; in [4], 103%; in [5] it was 70%; in assay [6], 65.8%. Further, the growth in assay [7] is 96.2%; in [8], 94.4%; in [9] it was 83.8%; in assay [10], 99.9%; in assay [11], 99.1%; in [12], 109%. The growth in [13] is 89.6%; in [14], 99.5%; in assay [15], 108%; in assay [16], 106%; in [17], 93.9%; in assay [18], 117%. Moreover, the growth in [19] was 70.8%; in assay [20] it was 58.7%.
Take `CN1C(=O)/C(=C/c2ccc(C(=O)Nc3ncc(Cc4cccc(C(F)(F)F)c4)s3)cc2)SC1=S`: the growth in assay [1] is 36.3%; in assay [2], 55.4%; in [3], 64.1%; in assay [4], 61.5%; in assay [5], 67.8%; in [6] it was 53.5%. Further, the growth was 7.19% (active) in assay [7]; 11.3% in assay [8]; 35% in [9]; 46.4% in assay [10]; 56.7% in assay [11]; 37.1% in [12]. Moreover, the growth was 73.4% in assay [13]; 51.1% in assay [14]; 47.5% in assay [15]; 32.4% in [16]; 22% in [17]; 35.6% in assay [18]. Further, the values for the growth in [19] and in [20] were 7.85% (active) and 46.8%, respectively.
Take `COc1cc(C=Nc2oc(-c3ccccc3)c(-c3ccccc3)c2C#N)cc(CN2CCCC2)c1O`: the growth was 103% in assay [1]; 107% in assay [2]; 66.8% in assay [3]; 94.6% in assay [4]; 93.2% in [5]; 86.8% in assay [6]. Also, the growth is 104% in [7]; 86.5% in assay [8]; 96.5% in assay [9]; 112% in assay [10]; 105% in assay [11]; 91.8% in assay [12]. The growth in assay [13] is 91.8%; in assay [14] it was 68%; in assay [15], 123%; in [16] it was 85.1%; in [17], 77.3%; in assay [18], 64.4%. Besides, the growth in [19] is 102%; in assay [20], 104%.
On to `N=C(N)c1ccc(-c2ccc(-c3ccccc3)o2)o1`, for which the growth in assay [1] is 13%; in assay [2] it was 4.83% (active); in assay [3], 32.8%; in assay [4], 38.3%; in assay [5], 10.3%; in [6], 30.4%. Also, the growth in assay [7] was 30.5%; in assay [8] it was 61.9%; in [9] it was 14.3%; in [10], 69.1%; in [11], 45.1%; in assay [12], 51.9%. For the same molecule, the growth in assay [13] is 39%; in assay [14], 41.9%; in assay [15] it was 60.5%; in assay [16] it was 38.5%; in assay [17], 37.4%; in assay [18] it was 48.7%. The growth in [19] is 15.4%; in [20] it was 15.6%.
